# Assay results reported in PubChem BioAssay AID1985 (Southern Research Specialized Biocontainment Screening …, 2009).
# Hit rate of the full screen: of about 2,300 compounds, about 1,000 (43%) were called active. The set was probably picked from earlier hits. Some of the results follow. Results with a measured potency or affinity are listed apart. A number with no mark means an inactive call. The rule behind the calls is not given here.
# Test: PhoP regulon inhibitor project modified counter assay, GFP fluorescence readout, dose response (AID 1985)
# Settings: S. Typhi, 4 h; series mostly up to 150 µM; inhibition: at the top concentration
row,Structure (SMILES),inhibition
1,Cc1cc(C)c(-n2nnnc2SC(C)C)c(C)c1,-0.97%
2,Cc1ccccc1N1C(N)=NC(N)=NC1(C)C,-6.52%
3,COc1cc(/C=N/N(C)S(=O)(=O)c2ccc(C)cc2)cc([N+](=O)[O-])c1O,36.4%
4,COc1ccccc1CNC(=O)Cn1c(=O)oc2cc(S(=O)(=O)N3CCCC3)ccc21,12.1%
5,CCCCN1/C(=C/c2cccc[n+]2C)Sc2cc(NC(C)=O)ccc21,5.75%
6,CCCCc1cc(=O)oc2cc(C)c(CN3CCCC3)c(O)c12,20.6%
7,O=C(NC(O)C(=O)c1ccccc1)c1ccc(F)cc1 (centres undefined),-23.6%
8,O=C(/C=C/c1ccc(Cl)cc1Cl)NCc1ccncc1,16.7%
9,COc1ccccc1/C=C/C(=O)Nc1cccc(C(C)=O)c1,24.2%
10,Cc1ccc(N2C(N)=C(C#N)C(c3cccnc3)C3=C2CC(C)(C)CC3=O)cc1 (centres undefined),-21.1%
11,OCCCCNCc1ccc(OCc2ccccc2Cl)cc1,23.7%
12,CCOc1cc(CNC(C)(C)CO)cc(Br)c1OCc1ccc(Cl)cc1Cl,32.3%
13,COc1cc(CNC2CCCC2)cc(Cl)c1OCc1ccccc1Cl,-28.1%
14,CCOC(=O)c1c(C)[nH]c(C(=O)CN2C(=O)NC(C)(c3ccc4ccccc4c3)C2=O)c1C (centres undefined),-6.21%
15,Cc1cc(=O)oc2ccc(OCC(=O)N3CCC(C)CC3)cc12,14.8%
16,O=C(O)COc1ccc(F)cc1Br,3.92%
17,O=C(COc1ccc(Cl)cc1)N1CCN(C2CCCC2)CC1,-26.3%
18,CC1CC1C(=O)Nc1nc2ccc(S(C)(=O)=O)cc2s1 (centres undefined),6.02%
19,CCOC(=O)Cc1csc(NC(=O)c2ccc(S(=O)(=O)N3CCCC3)cc2)n1,-6.85%
20,Cc1ccc(-c2nc(C(=O)NCCCN(C)C)cc3c2[nH]c2ccccc23)cc1,15.2%
21,O=C(Cn1cnc2cc([N+](=O)[O-])ccc2c1=O)Nc1ccccc1Cl,4.55%
22,O=C(Nc1nccs1)c1ccc(Cl)cc1[N+](=O)[O-],2.12%
23,O=C(NCCCN1CCOCC1)C(C(=O)c1ccccc1)n1ccccc1=O (centres undefined),25.3%

row,Structure (SMILES),inhibition
1,CCCCNC(=S)Nc1ccc([N+](=O)[O-])cc1,37.9%
2,COc1cc(CNc2ccc(N3CCN(C(C)=O)CC3)cc2)ccc1OCc1ccccc1,-2.24%
3,COc1ccc(CNCCc2c[nH]c3ccccc23)c(OC)c1C,0.46%
4,COc1cc(CNCCc2c[nH]c3ccccc23)ccc1OCc1ccccc1F,8.11%
5,O=C(Cn1c(C(F)(F)F)nc2ccccc21)NCCCN1CCOCC1,-22.6%
6,Cc1ccc(S(=O)(=O)N(Cc2n[nH]c(=S)n2-c2ccccc2)c2ccccc2)cc1,-23%
7,COc1ccccc1OCc1nnc(SCC(=O)NCc2ccco2)n1Cc1ccco1,-24.1%
8,O=C(Cn1nc(Cl)nc1Cl)c1ccc([N+](=O)[O-])cc1,27.9%
9,O=C(Nc1ccc(Br)cc1)N1CCCCC1,22.6%
10,CCn1c(CNC(=O)c2ccc(OC)cc2)nnc1SC,1.63%
11,CN(C)S(=O)(=O)c1cccc(NC(=O)c2cnccn2)c1,10.4%
12,COc1ccc(C(=O)NNS(=O)(=O)c2ccccc2)cc1OC,-24%
13,COc1cc(C(=O)NC(=S)Nc2cccc3nc(C)ccc23)cc(OC)c1OC,-5.39%
14,CCOc1ccc2nnnn2n1,-9.4%
15,COc1ccc2c(c1)cc1n2CCN=C1N,-17.6%
16,CCC(C)(C)NC(=O)COc1ccc(C(=O)c2ccccc2)cc1,-7.83%
17,CCOCCCNC(=O)C(c1ccc(OC)cc1)N(Cc1cccs1)C(=O)c1ccccn1 (centres undefined),9.15%
18,COCCCNC(=O)c1cc(OC)c(OC)c(OC)c1,10.2%
19,Cc1ccc(OCC(=O)N2CCN(S(C)(=O)=O)CC2)cc1,-33.7%
20,Cc1oc2nc(SCCCC(=O)NCCCO)nc(N)c2c1C,-14.7%
21,COc1cc(C(=O)Nc2ccc3c(c2)OCCO3)ccc1OC(C)C,28.5%
22,CCCC(C(=O)NCC1CCCO1)N(Cc1ccco1)C(=O)CNS(=O)(=O)c1ccc(F)cc1 (centres undefined),23%
23,O=C1c2ccccc2C(=O)N1CCC(c1ccccc1)c1ccco1 (centres undefined),-29.2%

row,Structure (SMILES),inhibition
1,O=c1oc2ccccc2c(O)c1C(c1ccccn1)c1c(O)c2ccccc2oc1=O,13.5%
2,O=C(CC(=O)NCc1ccccc1)NCc1ccccc1,-27.6%
3,S=C(Nc1ccccc1Cl)N(Cc1ccccc1)Cc1ccccn1,-19.1%
4,O=C(NC(=O)c1ccccc1)OCC1CCCN2CCCCC12 (centres undefined),0.4%
5,Cc1cc(C)c2nc(/N=C(\N)NC(=O)c3ccccc3)nc(C)c2c1,-14.7%
6,CC(C)(C)c1ccc(C(=O)NNC(=O)Cc2ccccc2)cc1,-18.7%
7,O=C(c1cccs1)N1CCN(S(=O)(=O)c2ccccc2)CC1,-1.71%
8,CCOC(=O)c1ccc(NC(=O)c2cc3c(s2)CCC3)cc1,-14.7%
9,Cc1cc(C(=O)Nc2cccnc2)on1,-8.91%
10,O=C(CCCc1ccccc1)Nc1cccnc1,21.9%
11,Cc1cc(C)c([C@@H]2C[C@H]3CN(C4CCCC4)C(=O)[C@]34CCCN24)c(-n2cccn2)c1,7.68%
12,O=C(CCCOc1ccc(Cl)cc1Cl)NNC(=O)C1CCC1,32.7%
13,CC(C)(C)c1ccc(OCCCNC2CCCC2)cc1,19.2%
14,CSCCC(NC(=O)c1ccc(Br)cc1)C(=O)O (centres undefined),-19.7%
15,CCCOc1ccc(C(=O)NNC(=S)NC(=O)c2ccco2)cc1,37.2%
16,CCOc1ccc(NC(=O)c2ccc(N)cc2)cc1,22.8%
17,Cc1ccc(CCNC(=O)C2CCN(S(=O)(=O)N3CCCC3)CC2)cc1,2.57%
18,O=C1C=C(c2ccc(Cl)cc2)C(=O)N1Nc1ccccc1,-5.69%
19,CCCn1c(SCc2ccc(Cl)cc2)nc2c1c(=O)[nH]c(=O)n2C,-8.46%
20,CN1CCCN(C(c2ccccc2)c2ccc(Cl)cc2)CC1 (centres undefined),20.4%
21,Cc1c(C(=O)Nc2ccncc2)sc2nc(-c3ccc(F)cc3)cn12,5.26%
22,COc1cccc(CNc2nn[nH]n2)c1OC,5.63%
23,COc1ccccc1CNC(=O)COC(=O)CCC(=O)c1cccs1,11.2%

row,Structure (SMILES),inhibition
1,Clc1ccc(CNCc2cccs2)cc1Cl,-13.4%
2,Fc1ccc(NC(=S)NCc2ccccc2Cl)cc1,9.03%
3,Fc1ccccc1CSc1ccc(-c2ccco2)nn1,2.22%
4,O=C(O)CCSCc1ccccc1F,12%
5,COc1ccc2[nH]cc(CC(=O)O)c2c1,-1.77%
6,COc1ccc(C2=NN3C(C2)c2ccccc2OC3c2cccs2)cc1 (centres undefined),9.41%
7,O=C(CSc1cccc2cccnc12)Nc1ccc(S(=O)(=O)N2CCOCC2)cc1,20.2%
8,O=C(O)COc1ccccc1/C=N/NC(=O)c1cccc(S(=O)(=O)N2CCOCC2)c1,28%
9,Cn1c(-c2ccc(Cl)cc2)cnc1N,-30.5%
10,O=[N+]([O-])c1ccc(-c2cnc(NO)nc2)cc1,20.5%
11,COc1cccc(C(=O)N(CN2CCCC2=O)c2cc(C)on2)c1,-12.3%
12,N#Cc1ccc(C2=NC(C(F)(F)F)(C(F)(F)F)c3c(n(Cc4ccco4)c(=O)[nH]c3=O)N2)cc1,-13.8%
13,COc1ccc(NC(=O)C2CCCN(C(=O)NC3CCCCC3)C2)cc1OC (centres undefined),-14.7%
14,Cc1ccc(S(=O)(=O)NCC(=O)OCN2C(=O)c3ccccc3C2=O)cc1,-33.3%
15,CCN1CCN(c2nc3ccccc3nc2C(C#N)S(=O)(=O)c2ccc(C)cc2)CC1 (centres undefined),1.64%
16,COc1ccc(-c2cc(=NCC(=O)O)c3ccccc3o2)cc1,7.24%
17,CCOC(=O)C(NC(C)=O)(Nc1cccc(F)c1)C(F)(F)F (centres undefined),-16.7%
18,CC(=O)Nc1cccc(NC(=O)Nc2ccc(C)c(Cl)c2)c1,17.6%
19,O=C(Nc1cccc(F)c1)NC1CCCCC1,31.8%
20,Cc1nc(NC2=NCN(CCCN3CCOCC3)CN2)nc2c(C)cccc12,18%
